# Hits are enriched below; roughly 3.5% of the tested compounds scored in any of these assays.
# UGM FP inh = inhibitors of M. tuberculosis UDP-galactopyranose mutase | AID 504406 | inhibition, % at 10 µM | hit rate 0.06% among 320,000 | P9WIQ1 | purified UGM, fluorescence polarization probe displacement; in the data active = inhibition above about 10%, passing the limit was not always enough; inconclusive = no clear call, values can overlap the other calls
# Mtb bLac sens = beta-lactam sensitization of Mtb H37Rv; M. tuberculosis H37Rv growth with meropenem, percent inhibition; inhibition, % at 25 µM; hit rate 0.27% among 330,000; AID 434955; call rule not given here;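 note: growth measured after seven days incubation then overnight dye step; 0% = bacteria only wells and 100% = bacteria with antibiotic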
# Rv3671c protease = Rv3671c (M. tuberculosis) protease inhibition; P9WHR9; AID 2606; hit rate 0.048% among 320,000; inhibition, % at 5.96 µM; in the data active = inhibition above about 38%;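 note: extracellular domain of Rv3671c used as enzyme; 0% = enzyme with DMSO and 100% = no enzyme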
# Target sequence (P9WHR9 whole entry, looked up, the tested form may be a part): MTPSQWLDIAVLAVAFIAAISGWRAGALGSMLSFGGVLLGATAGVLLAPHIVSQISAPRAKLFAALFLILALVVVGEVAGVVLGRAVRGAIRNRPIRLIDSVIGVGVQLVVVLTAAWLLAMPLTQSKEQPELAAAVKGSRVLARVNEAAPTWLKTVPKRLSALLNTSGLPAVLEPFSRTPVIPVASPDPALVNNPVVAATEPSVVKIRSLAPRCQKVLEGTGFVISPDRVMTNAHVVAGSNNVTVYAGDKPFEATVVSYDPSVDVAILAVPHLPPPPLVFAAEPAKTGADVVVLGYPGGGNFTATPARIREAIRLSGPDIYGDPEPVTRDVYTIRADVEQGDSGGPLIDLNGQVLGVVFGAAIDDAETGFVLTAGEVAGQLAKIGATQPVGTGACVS
# GDH-TPI counter-1 = GDH-TPI coupled enzyme inhibition counter-screen | GDH-TPI coupled enzyme counterscreen, NADH absorbance | inhibition, % at 4.8 µM | hit rate 1.2% among 360,000 | AID 588335; in the data active = inhibition above about 30%;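 note: 0% = DMSO wells and 100% = wells lacking the enzyme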
# Mtb FBA inh = Mtb fructose-bisphosphate aldolase inhibition; P9WQA3; purified M. tuberculosis FBA, fluorescence read-out; inhibition, % at 1 µM; hit rate 2.3% among 360,000;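 note: 0% = vehicle and 100% = reference inhibitor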
# Mtb FBA inh conf = Mtb FBA inhibition, confirmed | shares compounds with Mtb FBA inh | purified M. tuberculosis FBA, fluorescence read-out | inhibition, % at 1 µM | hit rate 78% among 5,600;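 note: 0% = vehicle wells and 100% = reference inhibitor wells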
# GDH-TPI counter-2 = inhibits GDH-TPI coupling enzymes, flagging Mtb FBA hits. shares compounds with Mtb FBA inh. hit rate 81% among 5,600. GDH-TPI coupled enzyme counterscreen, fluorescence. inhibition, % at 1 µM. AID 652141; in the data active = inhibition above about 10%
# GDH-TPI dose = inhibits GDH-TPI coupling enzymes in dose response | shares compounds with Mtb FBA inh | GDH-TPI coupled enzyme assay, fluorescence, artifact counterscreen | IC50, µM | hit rate 79% among 170; call rule not given here
# * = called active by the depositor; u = inconclusive; x = no result shown; + = active, no number. Cut-off read from the data, not from the text of the source, unless noted: active = inhibition above about 27%; inactive = the rest.
SMILES,UGM FP inh,Mtb bLac sens,Rv3671c protease,GDH-TPI counter-1,Mtb FBA inh,Mtb FBA inh conf,GDH-TPI counter-2,others
CC1C(=O)N(Cc2cn(CCC3OCCO3)nn2)CCS(=O)(=O)N1Cc1ccc(-c2ccc(F)nc2)cc1 (configuration not stated),x,x,x,-3.8,-0.9,x,x,
COC(=O)Nc1nncs1,-1.1,-4.0,4.2,11.6,49.5*,145.2*,129.9*,
COC1C=CC(CNC(=O)c2cc3c(=O)n4cccc(C)c4nc3n2C)(OC)O1 (configuration not stated),-2.4,-7.5,-1.3,22.6,36.0*,175.8*,109.3*,
N#Cc1cccn1-c1nccc(-c2cccs2)n1,-0.1,13.2,-14.0,4.2,-5.4,x,x,
CN1Cc2c(N3CCOCC3)nc3sc(C#N)c(N)c3c2CC1(C)C,-2.4,4.7,-1.8,5.7,78.4*,13.8,-4.7,GDH-TPI dose=1.84*
Cc1cc(C(=O)COc2ccccc2C(N)=O)c(C)n1C,0.5,0.2,9.2,-4.3,0.4,x,x,
CC1CC(=O)NN=C1c1cccs1 (configuration not stated),-1.0,-7.3,-6.3,9.3,-2.1,x,x,
CCC(=O)N1CCN(CCN=CC2=C(O)CC(c3ccc(OC)cc3)CC2=O)CC1 (configuration not stated),1.9,8.2,0.5,6.1,58.9*,88.0*,82.1*,
N#C/C(=C\N1CCN(Cc2ccc3c(c2)OCO3)CC1)c1nc2ccccc2s1,1.6,90.2,1.1,25.6,0.8,x,x,
Cn1c(=N)c(S(=O)(=O)c2ccccc2)cc2c(=O)n3ccccc3nc21,0.7,-15.2,-4.0,-1.1,60.3*,71.2*,53.6*,
CC1CCc2c(sc(Nc3nc4c(F)cccc4s3)c2C(N)=O)C1 (configuration not stated),-0.5,62.5,1.2,15.0,27.8*,113.3*,98.8*,
Cc1ccccc1C(=O)N1CCN(c2ccc(N3CCOCC3)nn2)CC1,2.0,-9.2,-2.6,6.9,37.0*,55.7*,42.7*,
CN1CCN(CCNC(=O)Cn2c(=O)c3cccn3c3ccc(F)cc32)CC1,3.3,0.7,4.7,3.5,5.8,x,x,
COc1ccccc1N1C(=O)NC(=O)/C(=C/c2ccc3c4c(cccc24)CC3)C1=O,-1.3,2.9,-4.5,18.0,37.7*,17.5,-6.0,GDH-TPI dose=3.89*
CN1CCC(CC(C(=O)N2CCCC2)(c2ccccc2)c2ccccc2)C1 (configuration not stated),x,x,x,16.7,0.5,x,x,
CCCc1nc2oc(C(=O)OCC)c(N)c2c2c1COC(C)(C)C2,0.3,99.5,-4.4,16.8,58.6*,91.8*,88.6*,
CN(C)c1ccc(-c2ccnc3c2CC(C)(C(=O)NCCc2ccccc2)O3)cc1 (configuration not stated),x,x,x,15.0,47.0*,109.3*,72.6*,
COc1cc(N)c(Cl)cc1C(=O)OCC(=O)Nc1cccnc1Cl,3.6,-3.5,4.1,0.3,-0.8,x,x,
CCNC(=S)Nc1ccc2c(c1)c(=O)n(C)n2CC=C(C)C,x,x,x,2.7,62.6*,184.6*,151.9*,
COC(=O)C1=CN(Cc2ccc(OC)c(OC)c2)C=C(C(=O)OC)C1c1ccc(O)cc1,1.2,-1.1,x,9.4,63.6*,+,+,
N#CC(c1nc2ccccc2nc1N1CCCC1)S(=O)(=O)c1ccccc1 (configuration not stated),3.2,-21.7,-7.2,15.5,105.6*,+,181.6*,
Cn1c(=O)c2cc(NC(=S)NC3CC3)ccc2n1C/C=C/c1ccccc1,x,x,x,7.1,34.5*,69.7*,54.1*,
Cc1ccc2oc(=O)cc(CN3CC(C)OC(C)C3)c2c1 (configuration not stated),-0.5,4.0,-2.1,10.3,-2.4,x,x,
CCCCN1C[C@H](CSC)[C@@H](CC(=O)Nc2ccc(Br)cc2)C1=O,x,x,x,0.0,3.0,x,x,
FC(F)(F)c1cc(-c2ccccc2)nc2ncnn12,0.9,2.3,1.6,0.6,34.0*,0.4,-3.0,
SMILES,UGM FP inh,Mtb bLac sens,Rv3671c protease,GDH-TPI counter-1,Mtb FBA inh,Mtb FBA inh conf,GDH-TPI counter-2,others
C=CCNC(=O)C1CCN(c2nc(C)cc(-c3ccccc3)n2)CC1,-0.6,-0.8,2.6,8.9,32.5*,4.6,1.1,
CN(C)c1ccc(/C=N\NC(=O)CC#N)cc1,-0.9,2.4,1.1,35.0*,29.5*,12.5,2.7,
CC(C)NC(=O)Cn1c(SCC(=O)N2CCc3ccccc3C2)nc2ccccc21,1.2,-6.4,-5.9,3.5,0.8,x,x,
COc1cccc(-c2nc3ccc(C(=O)NC(C)Cc4cccnc4)cc3o2)c1 (configuration not stated),0.1,21.9,-5.4,5.4,43.2*,64.5*,31.7*,
C[C@]1(CC/C(=C/CO)CO)[C@H](C=O)CC[C@@]23COC(=O)C2=CCC[C@@H]31,x,x,x,0.0,1.7,x,x,
COCCNC(=O)C1(C)Cc2c(-c3ccc(N(C)C)cc3)ccnc2O1 (configuration not stated),x,x,x,15.0,31.6*,128.2*,103.6*,
O=C(Cc1ccccc1)NNS(=O)(=O)c1ccc(F)cc1,0.5,-2.2,5.0,4.2,2.6,x,x,
Cc1cccc2nc(CNC(=O)CC3C(=O)NCCN3Cc3cccc(F)c3)cn12 (configuration not stated),3.1,0.8,6.3,-3.9,3.0,x,x,
CCOc1ccc(C(=O)NCc2ccccn2)cc1,-1.9,-8.0,10.3,2.6,0.5,x,x,
O=C(NCc1cc2ccccc2[nH]1)c1ccccc1F,2.2,0.5,-9.5,6.2,3.0,x,x,
CC(=O)Oc1ccc2c(C)c(CC(=O)N3CCN(C(=O)C4COc5ccccc5O4)CC3)c(=O)oc2c1C (configuration not stated),-0.5,4.6,-2.4,2.3,43.6*,2.7,-3.0,
Cc1ccc(C(=O)N2CCOCC2)cc1S(=O)(=O)N1CCCCC1,-0.2,-1.4,-6.0,4.6,5.8,x,x,
COCCNC(=O)c1cc2c(=O)[nH]c3ccccc3c2s1,-0.9,-5.0,-16.1,19.0,77.9*,102.2*,84.0*,
CCCOc1ccc(S(=O)(=O)N2CCOCC2)cc1[N+](=O)[O-],0.9,1.7,14.2,-1.9,34.1*,72.4*,62.9*,
CCN1C(=O)C(CC(=O)Nc2ccc(OC)cc2)N(CCc2ccccc2)C1=S (configuration not stated),2.0,3.8,-0.7,1.2,-1.2,x,x,
O=C(NN1C(=O)C2C3CCC(O3)C2C1=O)c1ccco1 (configuration not stated),0.3,-2.3,-7.4,8.1,2.3,x,x,
CC(C)c1ccc(Nc2nnc(SCC(=O)NCC3CCCO3)s2)cc1 (configuration not stated),7.1,0.2,-4.5,11.1,-1.8,x,x,
